RMI-FANCM inh – disruptors of RMI1/RMI2 association with MM2 peptide – biochemical, fluorescence polarization, human, primary screen; hit rate 0.58% among 70,000; FP signal (polarization) at 33 µM; RMI core complex with F-MM2 peptide; hits give low values; in the data active = FP signal below about 40
The depositor's hits bear a star; ! = repeats disagree. This is one part of a sample in which hits are shown more often than they occur.

SMILES	RMI-FANCM inh
O=C(/C=C\c1ccco1)/C=C/c1ccc(-c2ccc(Br)cc2)o1	8*
O=C(Nc1ncn[nH]1)c1ccc(Cl)c(S(=O)(=O)N2CCCCC2)c1	66
CNC(=O)C(=O)Nc1cc(C)ccc1OC	65
COc1cccc2c1C(=O)c1c(O)c3c(c(O)c1C2=O)C[C@@](O)(C(C)=O)C[C@@H]3O[C@H]1C[C@H](N)[C@H](O)[C@H](C)O1	65
N/C(=N\OC(=O)Nc1cccc(C(F)(F)F)c1)c1ccno1	57
Cc1ccc(-c2ccc(N3CCN(S(=O)(=O)c4ccccc4Cl)CC3)nn2)c(C)c1	80
O=C(Nc1ccc(Cl)c2ncsc12)c1ccc([N+](=O)[O-])s1	51
O=C(Cc1csc(Nc2cccc(C(F)(F)F)c2)n1)NCc1ccccn1	44
O=c1c(Cl)c2oc3ccccc3nc-2c2ccccc12	32*
CCOc1cn(C)c(C(=O)NCc2ccc3c(c2)OCO3)cc1=O	63
CNC(=O)NNC(=O)Cn1nnc(N2CCCC2)n1	55
Cc1ccc(N(Cc2ccco2)S(=O)(=O)c2ccc(F)cc2)cc1	66
CCN1CCCc2cc(CCNC(=O)NC(C)(C)C)ccc21	65
Cc1nc(-c2ccnc(=S)[nH]2)cs1	57
Cc1cc(C)c2nc(N(Cc3ccccn3)C(=O)c3cccc(S(C)(=O)=O)c3)sc2c1	115
COc1ccc(Cl)cc1C(=O)N1CCN(c2ccc(-c3cccnc3)nn2)CC1	68
N#Cc1c(-c2cccnc2)c2c([nH]c1=O)-c1ccccc1SC2	33*
O=c1ccc(-c2cccs2)nn1Cc1c(F)cccc1Cl	57
CCOc1ccccc1C(=O)Nc1ccc(-c2nc3cccnc3s2)cc1	94
O=[N+]([O-])c1cnc(Sc2ccc(C(F)(F)F)cn2)s1	58
CC(/C=C1\SC(=S)N(CC(=O)N2c3ccccc3Sc3ccccc32)C1=O)=C\c1ccccc1	61
COc1cc(-c2ccc(NC(=O)c3ccc(S(=O)(=O)N4CC(C)CC(C)C4)cc3)c(OC)c2)ccc1NC(=O)c1ccc(S(=O)(=O)N2CC(C)CC(C)C2)cc1 (stereo not drawn)	64
c1c2c(cc3sc(N4CCN(c5nc6cc7c(cc6s5)OCCO7)CC4)nc13)OCCO2	63
CC(=O)NC1C(OC(=O)COc2ccc(Cl)cc2C)OC(COC(C)=O)C(OC(C)=O)C1OC(C)=O (stereo not drawn)	61
Cc1ccc(N(C(=O)CCCc2ccccc2)C2C=CS(=O)(=O)C2)cc1C (stereo not drawn)	65
SMILES	RMI-FANCM inh
O=C(Cc1ccccc1)NCCOc1ccc2c(c1)OCO2	61
Fc1ccc(Cn2c3ccccc3c3nn4cnnc4nc32)cc1	28*
COC(=O)c1sc2ccccc2c1NC(=O)c1ccc(Br)s1	85
Cc1cccc(Oc2nc3ccccn3c(=O)c2/C=C(\C#N)c2nc3ccccc3s2)c1	0*
CCOc1ccc(NC(=O)CN(C)S(=O)(=O)c2c(C(=O)OC)sc3ccccc23)cc1	73
Fc1ccc(-c2cc3c(SCc4cccc(C(F)(F)F)c4)nccn3n2)cc1	69
Cc1ccc(C)c(S(=O)(=O)N=C2C=C(Cl)C(=O)c3ccccc32)c1	20*
N#Cc1cc(-c2ccccc2)nc2ccc(Br)cc12	58
COc1ccc(N2CCN(C(=O)C(=O)Nc3cccc(SC)c3)CC2)cc1	57
NC(=O)C1CCN(C(=O)CCc2nc3sc4c(c3c(=O)[nH]2)CCCCC4)CC1	42
CCOC(=O)c1ccc(N)cc1	56
CCOC(=O)c1ccc(N/N=C\c2cc(OC)c(OC)c(OC)c2)cc1	52
CC(C)(C)NCC(O)COc1cccc2c1C[C@H](O)[C@H](O)C2 (stereo partly drawn)	-57*!
OC(c1nc2ccccc2[nH]1)C(O)c1nc2ccccc2[nH]1 (stereo not drawn)	54
CC(C)C(=O)NCCc1ccc(N2CCCC2)cc1	72
CCCN1CCCc2cc(CCNC(=O)C3CCCCC3)ccc21	69
O=C1c2cccc(O)c2C(=O)c2c(O)cccc21	27*
Cc1ccc(C(=O)NCCc2cn3ccsc3n2)cc1[N+](=O)[O-]	57
O=C(CSc1ncnc2[nH]ncc12)Nc1nc(-c2ccco2)c(-c2ccco2)s1	-3*
O=C(Nc1nc(-c2ccc3c(c2)OCCO3)cs1)c1ccc2ncsc2c1	68
Cc1ccc(C)c(OCCCC(C)(C)C(=O)O)c1	12*!
Cc1ccccc1NC(=S)NCc1cccnc1	55
NC(=O)C1Cc2ccccc2N1C(=O)C1CC1 (stereo not drawn)	66
Cc1ccccc1N1C(=O)c2cccc3c(C(=O)O)ccc(c23)C1=O	60
CCN1C(=O)C2CC(C)=C(C)CC2C1=O (stereo not drawn)	29*
SMILES	RMI-FANCM inh
Cc1cc(=O)n2c(-c3cccc(NC(=O)c4ccc(C(F)(F)F)cc4)c3)csc2n1	69
O=C(Nc1ccc2c(c1)OCO2)C(=S)NCc1ccccc1	56
CCOC(=O)CCC(=O)O[C@H]1[C@H](O[C@@H]2[C@@H](C)[C@H](O[C@H]3C[C@@](C)(OC)[C@@H](O)[C@H](C)O3)[C@@H](C)C(=O)O[C@H](CC)[C@@](C)(O)[C@H](O)[C@@H](C)C(=O)[C@H](C)C[C@@]2(C)O)O[C@H](C)C[C@@H]1N(C)C	-23*
Cc1ccc(-c2nn(-c3ccccc3)cc2/C=C2\SC(=S)NC2=O)cc1F	74
O=c1cc(O)n(Cc2ccco2)c(=S)[nH]1	26*
Cc1ccc(OCCCC(=O)NCC(C)C)c(C)c1	66
COc1ccc(-c2c(NC(=O)c3cccs3)oc3ccc(Cl)cc3c2=O)cc1OC	66
Cc1cc(=O)oc2cc(O)ccc12	51
CNC(=O)C(=O)Nc1ccccc1Cl	54
COc1ccc(-c2nc(COC(=O)c3nnn(-c4ccc(C)c(C)c4)c3C)c(C)o2)cc1	68
CCN(CC)c1ccc(C=Nc2sc(C)c(C)c2C#N)cc1	68
CCOC(=O)N1CCN(C(=O)CSc2nc(=O)n3ccc(C)cc3n2)CC1	29*
Cc1[nH]c2ccccc2c1C(Nc1ccccc1F)c1ccccn1 (stereo not drawn)	97
CN(C)CC1=C(Cl)c2ccccc2S1(=O)=O	53
CSc1ncc(C#N)c2nc(-c3ccc(N(C)C)cc3)nn12	-1*
COc1ccc(C(=O)N/N=C\c2c(C)nn(-c3ccccc3)c2N2CCCCC2)cc1OC	57
O=C(CC1CSc2nc3c(cnn3-c3cccc(Cl)c3)c(=O)n21)NCC1CCCO1 (stereo not drawn)	68
O=C(NCc1ccccn1)Nc1c[nH]c2ccccc12	25*
O=S(=O)(Cc1ccc(F)cc1)NCc1ccsc1	68
O=C(Cn1nc2ccc(SCc3ccc(Cl)cc3)nn2c1=O)NC1CCCCC1	104
O=C(NCCS(=O)(=O)NC1CCCCC1)c1ccccc1	53
O=S(=O)(NCCOc1ccc(-c2ccco2)nn1)c1ccc2c(c1)CCCC2	66
Cc1cc(NS(=O)(=O)c2ccc(NC(=O)c3ccc(Br)o3)cc2)no1	66
CCOC(=O)N1CCc2c(sc(NC(=O)CS(=O)(=O)c3ccc(C)cc3)c2C(N)=O)C1	63
Cc1noc(C)c1S(=O)(=O)N1CCC(C(=O)O)CC1	56
Cc1ccc(-n2cc(C(=O)N3CCN(Cc4ccccc4)CC3)nn2)cc1	64
COc1ccc(Cl)cc1NC(=O)C(=O)NCC1CCN(C(C)C)CC1	73

High-throughput results: PubChem, Small Molecule Screening Facility, UW Madison
